For 48 compounds, Percent Effect results are on record in ChEMBL document CHEMBL3988442, “University of Dundee, Small-Polar-MMV Screening Library” (2021).

SMILES strings stand for the structures.

Experiment [1] deals with T1, Aspartate--tRNA(Asp/Asn) ligase (Mycobacterium tuberculosis (strain ATCC 25618 / H37Rv)) (UniProt P9WFW3).
T1 sequence (whole entry): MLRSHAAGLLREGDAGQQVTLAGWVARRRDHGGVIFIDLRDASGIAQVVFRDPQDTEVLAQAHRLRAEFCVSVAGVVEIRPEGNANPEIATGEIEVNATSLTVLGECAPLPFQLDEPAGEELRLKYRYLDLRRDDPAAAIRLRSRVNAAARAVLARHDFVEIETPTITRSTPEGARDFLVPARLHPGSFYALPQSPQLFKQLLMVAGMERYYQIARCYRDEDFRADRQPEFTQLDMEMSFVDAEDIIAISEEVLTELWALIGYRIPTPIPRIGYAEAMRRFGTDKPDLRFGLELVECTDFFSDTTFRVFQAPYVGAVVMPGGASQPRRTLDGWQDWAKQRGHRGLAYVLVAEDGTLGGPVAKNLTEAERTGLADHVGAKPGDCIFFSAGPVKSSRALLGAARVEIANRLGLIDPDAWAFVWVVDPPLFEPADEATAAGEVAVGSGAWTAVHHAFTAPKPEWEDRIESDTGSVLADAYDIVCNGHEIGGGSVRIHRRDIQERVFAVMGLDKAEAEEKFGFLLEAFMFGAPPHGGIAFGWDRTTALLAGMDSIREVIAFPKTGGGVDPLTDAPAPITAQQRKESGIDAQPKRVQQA
The experiment is described as follows: Assay for Asp RNA synthetase-1 from Mycobacterium tuberculosis. Type of experiment: functional. More on the design: scale not given: direction of the effect not stated beside the values. The note with it: 30 µM.

Experiment [2] has as its target Shiga toxin 2 (Escherichia coli O157:H7) (UniProt P09385+P09386). Put plainly: E. coli 0.157:H7 Shiga Toxin SOP - stx2 screening assay. Format: functional. On the set-up: scale not given: direction of the effect not stated beside the values. The note with it: 30 µM.

As to `COc1ccc(CN2CC[C@H](NC(C)=O)[C@@H](O)CC2)c(OC)c1`, the Percent Effect is 3.53% in experiment [1] and -14.9% in experiment [2].
For the compound `Cc1nnc(NC(=O)NCc2cccnc2N(C)C)s1`, the figures for the Percent Effect in experiment [1] and in experiment [2] were -2.76% and -16.1%, respectively.
The like results for `COc1cccc(CCC(=O)N2CCCC(n3cc(C)cn3)C2)c1` (stereo unspecified) were, in that order, -3.33% and 10.7%.
As to `O=C(Cc1ccccn1)N1CCN(CC2CC2)c2ncccc2C1`, the values for the Percent Effect in experiment [1] and in experiment [2] were 5.6% and -12.7%, respectively.
In the case of `CCn1cc(CN2CCCN(C(=O)CCCn3cncn3)CC2)cn1`, the values for the Percent Effect in experiment [1] and in experiment [2] were -4.34% and -21.5%, respectively.
`O=C(COCc1ccccc1)N1CCC(OCc2cccnc2)CC1`: the Percent Effect was -4.62% in experiment [1] and 11.5% in experiment [2].
The like results for `O=C1CN(Cc2ccc(-c3ccccc3C(=O)O)cc2)CCN1` were, in that order, 5.6% and 43.1%.
`Cc1nc(C)n(C2CCCN(C(=O)c3cc(C(N)=O)cs3)C2)n1` (stereo unspecified): the Percent Effect was -5.92% in experiment [1] and -13.1% in experiment [2].
The like results for `CCOc1cc(C(=O)N2CCCC(c3cc(C(N)=O)[nH]n3)C2)ccn1` (stereo unspecified) were, in that order, -1.21% and 25.9%.
The like results for `Cc1ccc(NC2CCN(C(=O)c3ccsc3)CC2)nn1` were, in that order, -2.79% and -2.79%.
`COc1ncccc1NC(=O)NCC(O)c1ccc(F)cc1F` (stereo unspecified): the values for the Percent Effect in experiment [1] and in experiment [2] were 4.06% and -0.623%, respectively.
As for `COCC(=O)N1CCC2(CC1)COCCN2CCN(C)C`, the values for the Percent Effect in experiment [1] and in experiment [2] were 3.2% and -1.86%, respectively.
On to `Cc1cc(N2CCC(CC(N)=O)CC2)nc(-c2ccncc2)n1`, for which the Percent Effect in experiment [1] amounted to 6.11%; in experiment [2], 0.525%.
On to `CC(C)CNC(=O)CN1C=Nc2ccccc2S1(=O)=O`, for which the Percent Effect in experiment [1] was 5.2%; in experiment [2], 32.2%.
As to `CN(CCC#N)C(=O)CCOc1cccc(F)c1`, the Percent Effect in experiment [1] is -3.59%; in experiment [2], -25.6%.
For the compound `Cc1cc(NC(=O)NCc2cccnc2OC(C)C)n(C)n1`, the Percent Effect in experiment [1] was 5.63%; in experiment [2], -9.92%.
The matching figures for `CC(=O)N1CCN(c2cc(C3CN(C)CCO3)nc(C)n2)CC1` (stereo unspecified): 0.67% and -24.3%.
In the case of `CN(CC(=O)N1CCCC1Cn1cccn1)C1CC1` (stereo unspecified), the Percent Effect in experiment [1] was -2.14%; in experiment [2], 12.6%.
The like results for `CCN(Cc1cccc2c1OCO2)C(=O)Nc1ccncc1` were, in that order, -0.0463% and -14.2%.
Consider `CNC(=O)CS(=O)(=O)Cc1coc(-c2ccc(OC)cc2)n1`, for which the Percent Effect was -0.993% in experiment [1] and -5.58% in experiment [2].
The matching figures for `CC(C)c1nn(C)c(N(C)C)c1CNCCC(=O)NC1CCCC1`: -3.2% and -5.9%.
Turning to `COc1ccc(OCc2nc(C(=O)N3CC(O)C3)co2)cc1`, the Percent Effect in experiment [1] is -0.0558%; in experiment [2] it was -45.4%.
For `CC1CCCN(Cc2c(C3CCOCC3)[nH]c3ncccc23)C1` (stereo unspecified), the Percent Effect in experiment [1] stood at 3.59%; in experiment [2], 12.7%.
Turning to `COc1ccc(CN2CCC3(CC2)CCN(CC2CC2)C3=O)cc1`, the Percent Effect in experiment [1] was -4.6%; in experiment [2], -2.04%.
On to `Cc1nc(C)n(CC2CCCN(CCc3ccncc3)C2)n1` (stereo unspecified), for which the figures for the Percent Effect in experiment [1] and in experiment [2] were 0.891% and -14.2%, respectively.
The like results for `CN(CC1CCCO1)C1CCN(CCc2ccccn2)CC1` (stereo unspecified) were, in that order, 3.12% and -6.44%.
On to `Cc1noc(C)c1C(=O)N1CC[C@H]2C[C@@H](c3nccs3)O[C@@H]2C1`, for which the Percent Effect was 3.92% in experiment [1] and 3.87% in experiment [2].
With `Cc1cccc(N2Cc3nc(=O)[nH]n3C2=O)c1`, the Percent Effect was -3.43% in experiment [1] and -54.1% in experiment [2].
The matching figures for `O=C(NC[C@]12COC[C@H]1CN(Cc1nccs1)C2)N1CCCC1`: 1.45% and -23.5%.
Consider `CC(CCc1ccccc1)NC(=O)Nc1cnn(CC(N)=O)c1` (stereo unspecified), for which the Percent Effect is 2.84% in experiment [1] and -44.2% in experiment [2].
Consider `Cc1ccc(F)cc1S(=O)(=O)NCc1cccnc1N(C)C`, for which the Percent Effect is 4.75% in experiment [1] and -16.9% in experiment [2].
For the compound `O=C(COc1coc(CN2CCCCC2)cc1=O)Nc1ccccc1Cl`, the figures for the Percent Effect in experiment [1] and in experiment [2] were 0.319% and -4.27%, respectively.
The like results for `CCc1nccn1C1CCCN(C(=O)c2ccc(C(=O)NC)nc2)C1` (stereo unspecified) were, in that order, 2.25% and 2.77%.
For the compound `Cc1ccc(C)c(C(=O)CN2C(=O)c3ccccc3CS2(=O)=O)c1`, the Percent Effect in experiment [1] was 2.42%; in experiment [2], -18.8%.
Consider `Cc1ccc(N2CCCN(C(=O)c3c(C)oc(C)c3C)CC2)nn1`, for which the figures for the Percent Effect in experiment [1] and in experiment [2] were 1.16% and -1.2%, respectively.
The like results for `CCNC(c1cccnc1)c1ccc(F)c(F)c1` (stereo unspecified) were, in that order, -4.58% and 10.8%.
The matching figures for `Cc1cnn(CC2CCCCN2C(=O)c2ccnc(N(C)C)c2)c1` (stereo unspecified): 1.07% and 16.2%.
Consider `Cn1ccc(C(=O)N2CCN(c3ncccn3)CC2)cc1=O`, for which the results for the Percent Effect in experiment [1] and in experiment [2] were 1.62% and 22.4%, respectively.
The matching figures for `C[C@@H]1CN(C2(C(=O)N3CCCCCC3)Cc3ccccc3C2)C[C@H](C)O1`: -2.09% and 3.06%.
Regarding `CC1CN(C)c2ccccc2CN1C(=O)CSc1ccncc1` (stereo unspecified), the Percent Effect in experiment [1] is 6.09%; in experiment [2], -6.66%.
With `CN1CCN(C(=O)Cc2cccc(F)c2)Cc2cccnc21`, the Percent Effect in experiment [1] was -2.05%; in experiment [2] it was -29.8%.
The like results for `COCC1COCCC12CCN(C(=O)CCOc1ccccc1)CC2` (stereo unspecified) were, in that order, 1.23% and 0.928%.
The like results for `CN(Cc1nc(C2CC2)no1)C1CCCN(c2cccnn2)C1` (stereo unspecified) were, in that order, -4.8% and 0.986%.
For `Cc1cccc(OCCC(=O)N2CCCN(CC(N)=O)CC2)c1C`, the Percent Effect is -0.457% in experiment [1] and 1.67% in experiment [2].
The like results for `CC(=O)N1CCCC1c1nccc(C)n1` (stereo unspecified) were, in that order, 0.191% and 0.898%.
The like results for `CCc1nc(CN(C)CC(c2cccs2)N2CCOCC2)no1` (stereo unspecified) were, in that order, -4.22% and -5.08%.
As to `Cn1ncc(NCc2cc(F)cc(F)c2)c(Cl)c1=O`, the values for the Percent Effect in experiment [1] and in experiment [2] were -1.31% and -23.1%, respectively.
In the case of `O=C1NC2(CCN(C(=O)c3ccccc3)CC2)CC1c1cccnc1` (stereo unspecified), the Percent Effect in experiment [1] was -4.95%; in experiment [2], -5.71%.
